These results are taken from PubChem BioAssay AID588651 (The Scripps Research Institute Molecular Screening Center, 2011).

Unmarked numbers belong to inactive results. Activity calls are given as the source filed them. No stated cut-off is given here; in the data, active means inhibition above about 65%; inactive means the rest.

As a reminder, the inhibition is the drop in the measured response relative to a control, in per cent.

This assay concerns Fam108b. Description: Fam108b inhibition by ABPP, late-stage follow-up, biochemical, gel-based ABPP, recombinant soluble Fam108b, HTS hits, complex proteome (AID 588651).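 Further: Fam108b spiked into mouse brain membrane proteome.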 Particulars: FP-rhodamine labeling in proteome, at 20 µM, active compounds read high.
Regarding `Brc1csc(C=NNc2nc3ccccc3s2)c1`, the inhibition is 0%.

For the molecule `Nc1c(S(=O)(=O)c2cccc(Cl)c2)c2nc3ccccc3nc2n1N=Cc1ccc(O)c(O)c1`, the inhibition was 75% (active).

As for `CCCCCCCCCCCCCCCC[n+]1ccc(C=NO)cc1`, the inhibition is 0%. `COc1cc2c(cc1NC(=S)Nc1cccc(C(F)(F)F)c1)oc1ccccc12`: the inhibition was 20%. `Cc1ccc(S(=O)(=O)/N=C2\C=C(Nc3cccc(C(=O)O)c3)C(=O)c3ccccc32)cc1`: the inhibition was 0%. To `O=C(Nc1cccc(-c2csc(Nc3ccc(Cl)cc3)n2)c1)c1cc([N+](=O)[O-])cc(C(F)(F)F)c1` belongs 65% (active); to `Oc1ccccc1-c1nc2c3ccccc3c3ccccc3c2[nH]1`, 0%; to `O=[N+]([O-])c1ccc(NN=Cc2c[nH]c3ccccc23)c(S(=O)(=O)Nc2ccc(Cl)cc2)c1`, 0%.

For the molecule `Cc1cccc(N=Cc2nc(-c3ccccc3Br)oc2O)n1`, the inhibition was 10%. Take `O=C1c2ccccc2-c2onc3ccc(NCCCn4ccnc4)c1c23`: the inhibition is 0%. In the case of `O=C(Nc1ccc(F)cc1)Nc1ccc(N2CCCC2)c(S(=O)(=O)Nc2ccccc2Cl)c1`, the inhibition was 95% (active). To `Cc1ccc2nc(CSc3nc(C)ccc3C#N)[nH]c2c1` belongs 50%; to `Oc1oc(-c2ccccc2Br)nc1C=Nc1ccccn1`, 90% (active).

In the case of `O=C(O)C1Nc2ccc(Br)cc2C2C=CCC12` (centres undefined), the inhibition was 0%. `O=C(Nc1ccc(-c2csc(Nc3ccccc3)n2)cc1)c1cc([N+](=O)[O-])cc(C(F)(F)F)c1`: the inhibition is 60%. For `Cc1cc(NN=Cc2c(O)ccc3ccccc23)nc(-c2ccccc2O)n1`, the inhibition was 85% (active). For the molecule `CCN(CC)S(=O)(=O)c1cc(NC(=O)COC(=O)c2sc3ccccc3c2Cl)ccc1C`, the inhibition was 10%. On to `Oc1c(Cl)cc(Cl)c(Cl)c1Cc1c(O)c(Cl)cc(Cl)c1Cl`, for which the inhibition was 0%.

With `COc1ccc(-c2csc3nc(-c4ccccc4F)oc(=O)c23)cc1`, the inhibition was 95% (active).
